From PubChem BioAssay

Each compound was assayed against Voltage-gated potassium channel subunit beta-2 (Rattus norvegicus) (UniProt P62483) (assay: enhancers of rat Kvbeta2 NADPH turnover – biochemical, NADPH fluorescence, primary screen (AID 623;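 also: fluorescence intensity change per second fitted from 20 to 320 s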)). Conditions: Recombinant KvBeta, NADPH fluorescence decrease slope, 10 min; at 10 µM; hits give low values;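 active = NADPH fluorescence slope more negative than the mean of all samples by about 3 SD, 99.7% confidence; inactive = the rest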.
Sequence of Voltage-gated potassium channel subunit beta-2 (Rattus norvegicus) (P62483 whole entry, looked up): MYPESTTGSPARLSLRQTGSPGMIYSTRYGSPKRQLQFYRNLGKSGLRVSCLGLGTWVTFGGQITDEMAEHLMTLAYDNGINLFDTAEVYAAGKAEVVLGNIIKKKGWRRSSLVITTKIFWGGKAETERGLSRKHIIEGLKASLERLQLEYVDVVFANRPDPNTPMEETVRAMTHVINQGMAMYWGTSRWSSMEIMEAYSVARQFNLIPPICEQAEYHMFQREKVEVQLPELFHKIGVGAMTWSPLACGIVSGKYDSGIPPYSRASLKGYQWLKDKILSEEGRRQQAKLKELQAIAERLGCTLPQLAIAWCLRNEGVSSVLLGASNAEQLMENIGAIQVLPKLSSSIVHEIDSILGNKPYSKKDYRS

NADPH fluorescence slope, inactive:
CN1Cc2c(N)cccc2C(c2ccccc2)C1 (stereo not drawn) -5.7e-05, Cc1cn([C@H]2C=C[C@@H](CO)O2)c(=O)[nH]c1=O 2.9e-05, COC(=O)c1ccc(N2C(=O)CC(N3CCN(C(=O)c4ccco4)CC3)C2=O)cc1 (stereo not drawn) -5.8e-05, C[C@H]1C[C@H]2[C@@H]3CCC4=CC(=O)C=C[C@]4(C)[C@@]3(Cl)[C@@H](O)C[C@]2(C)[C@@]1(O)C(=O)CO -7.9e-05, CCCC1O[C@@H]2C[C@H]3[C@@H]4CCC5=CC(=O)C=C[C@]5(C)[C@H]4[C@@H](O)C[C@]3(C)[C@]2(C(=O)CO)O1 (stereo partly drawn) 1.2e-05, CNCCC(Oc1ccc(C(F)(F)F)cc1)c1ccccc1 (stereo not drawn) -4.5e-05, Clc1ccc(Cn2c(CN3CCCC3)nc3ccccc32)cc1 -3.2e-05, CC(C)NCC(O)COc1ccc(CC(N)=O)cc1 (stereo not drawn) 1.8e-05, CC(C)C[C@H]1C(=O)N2CCC[C@H]2[C@]2(O)O[C@](NC(=O)[C@@H]3C=C4c5cccc6[nH]c(Br)c(c56)CC4N(C)C3)(C(C)C)C(=O)N12 (stereo partly drawn) 8.6e-06, CCOC(=O)c1cc2c(=O)n3cccc(C)c3nc2n(CCc2ccccc2)c1=N -2e-05, CC(=O)OCC1=C(C(=O)O)N2C(=O)[C@@H](NC(=O)Cc3cccs3)[C@H]2SC1 -5.9e-05, Cc1cccc(Nc2ccccc2C(=O)O)c1C -5.8e-05, CC(COc1ccccc1)N(CCCl)Cc1ccccc1 (stereo not drawn) -8e-05
